Rows were chosen to be rich in hits. Some 10% of all compounds tested hit in one or more screens of this group.
BAZ2B inh: inhibitors of human BAZ2B bromodomain. Q9UIF8. AlphaScreen BAZ2B-H3K14Ac peptide displacement. Potency, µM (titrated, usually from 114 µM), usual class: inhibitors. 360,000 tested, 4.4% active; note: nearly all actives have a fitted effect of over 60% in size
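Complex of BAZ2B and biotin-H3K14Ac (50 nM apiece) forms over 30 min at RT, then faces library compounds up to 110 uM for another 30 min; AlphaScreen beads added, 20 min dark incubation, luminescence read.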
JMJD2A Tudor inh: inhibitors of human JMJD2A Tudor domain; O75164; AlphaScreen JMJD2A-Tudor / H3K4me3 peptide binding; Potency, µM (top dose mostly 114 µM), hits mostly inhibitors; 390,000 tested, 4.4% active; note: nearly all actives have a fitted effect of over 50% in size
GLS inh: blocks human kidney-isoform glutaminase activity; 410,000 tested, 0.21% active; O94925; GLS enzymatic activity, qHTS titration; Potency, µM (highest dose often 45.5 µM), usual class: inhibitors
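Coupled fluorescence readout: glutamate oxidase/HRP/Amplex Red detect glutamate formed by hKGA from L-glutamine (1 mM solution added). Buffer 45 mM KH2PO4 pH 8.2, 0.02% Tween-20; reads at t0 and 30 min RT.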
HP1b chromo inh: HP1-beta chromodomain-methylated histone interaction inhibition; AlphaScreen HP1-beta / biotin-H3K9me3 peptide binding; Potency, µM (top dose mostly 114 µM), hits mostly inhibitors; 390,000 tested, 0.56% active; AID 540317; note: nearly all actives have a fitted effect of over 70% in size
Target sequence (P83916 whole entry, looked up): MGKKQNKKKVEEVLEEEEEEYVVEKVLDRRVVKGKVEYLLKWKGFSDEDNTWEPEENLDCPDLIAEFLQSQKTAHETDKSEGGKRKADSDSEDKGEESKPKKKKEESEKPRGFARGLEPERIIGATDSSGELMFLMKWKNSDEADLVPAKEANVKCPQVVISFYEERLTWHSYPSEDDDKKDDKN
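HP1-beta protein (50 nM final) preincubated 30 min at room temperature with biotinylated H3(1-18)K9me3 peptide (50 nM) in PBS pH 7.4, 0.01% Tween-20, then compound added for 30 min. AlphaScreen streptavidin donor/nickel chelate acceptor beads (10 ug/mL final), 30 min dark, luminescence read.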
G9a block: G9a (human) methyltransferase inhibition. Q96KQ7. G9a H3K9 monomethylation, AlphaScreen, 2 h. Potency, µM (highest dose often 102 µM), most hits filed as inhibitors. 350,000 tested, 8.8% active; note: nearly all actives have a fitted effect of over 75% in size
Target sequence (Q96KQ7 913-1193 limits assumed): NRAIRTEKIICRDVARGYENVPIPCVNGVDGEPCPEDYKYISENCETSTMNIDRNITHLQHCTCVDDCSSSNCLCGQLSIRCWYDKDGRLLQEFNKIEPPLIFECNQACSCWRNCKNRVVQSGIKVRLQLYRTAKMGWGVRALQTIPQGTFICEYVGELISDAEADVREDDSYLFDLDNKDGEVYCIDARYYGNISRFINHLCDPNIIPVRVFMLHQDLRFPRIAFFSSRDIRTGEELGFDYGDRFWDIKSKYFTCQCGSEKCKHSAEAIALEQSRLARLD
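Readings reflect AlphaScreen signal from monomethyl-H3K9 antibody detection. HMT at 20 nM; substrate b-H3K9 500 nM; cofactor SAM 20 uM; 2 h RT reaction; compounds tested as titrations in qHTS with 15 min preincubation.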
Large screens that a line does not name were inactive. Calls come from the whole dose curve; as a rule, active = well fitted curve in the direction sought with a large enough effect; inconclusive = small, poorly fitted or top-dose-only effect, or another doubt; inactive = no such curve, though single readings can be large; an effect the other way counts as inactive or inconclusive.

COc1ccc(C2CC(O)(C(C)(C)O)NO2)cc1 (stereo not drawn)	G9a block inconclusive
COc1ccc(OC)c(NC(=O)C(C)n2nc(C)c3c(C)n(-c4ccccc4)nc3c2=O)c1 (stereo not drawn)	none
O=C(NCCCn1ccnc1)C(=O)NCC(c1cccnc1)N1CCN(c2ccccc2)CC1 (stereo not drawn)	BAZ2B inh 50µM, JMJD2A Tudor inh 56µM, G9a block inconclusive
Cc1ccc(NC(=O)CN2C(=O)S/C(=C\c3ccc(C(=O)O)cc3)C2=O)cc1	BAZ2B inh 56µM, JMJD2A Tudor inh inconclusive, GLS inh inconclusive
COc1ccc(CC(=O)NNC(=O)c2cccs2)cc1	none
C[C@H](NC(=O)c1[nH]cnc1C(=O)Nc1ccc(Cl)cc1)c1ccccc1	none
COC(=O)[C@@]1(Sc2ccc(C)cc2)CC(=O)N[C@@H]1c1ccc(Br)cc1	none (no result: BAZ2B inh, JMJD2A Tudor inh, HP1b chromo inh, G9a block)
C=CCc1cc(Cl)ccc1OCCCNC(C)C	BAZ2B inh 56µM, JMJD2A Tudor inh 32µM, HP1b chromo inh inconclusive, G9a block 8.9µM
CCCc1nc2ccc(C)cn2c1Cc1ccccc1	none (no result: BAZ2B inh, JMJD2A Tudor inh, HP1b chromo inh, G9a block)
CC1CCCC(NCC(O)COC(c2ccc(F)cc2)c2ccc(F)cc2)C1C (stereo not drawn)	BAZ2B inh inconclusive, JMJD2A Tudor inh 1µM, HP1b chromo inh inconclusive, G9a block 8.91µM
CCN(Cc1nc(-c2ccc(OC)cc2)oc1C)S(=O)(=O)c1ccc(Cl)cc1	BAZ2B inh inconclusive, HP1b chromo inh inconclusive, G9a block 12.6µM
COCc1nnc(NC(=O)CS(=O)(=O)c2ccc(C)cc2)s1	JMJD2A Tudor inh inconclusive, G9a block 50µM
CC(C)N1C(=O)/C(=C/c2nc3ccccc3c(=O)n2-c2ccccc2)c2ccccc21	BAZ2B inh 35µM, JMJD2A Tudor inh 20µM, HP1b chromo inh 25µM, G9a block 10µM
CCNC(=S)N(CCc1c(C)[nH]c2ccc(Cl)cc12)Cc1ccco1	G9a block inconclusive (no result: BAZ2B inh)
CCCc1cc(=O)[nH]c(Nc2cc(Cl)cc(Cl)c2)n1	none
CCOc1ccc(C(=O)OCCN(C)C)cc1	JMJD2A Tudor inh inconclusive
COC(=O)/C=C1\C(=O)N(c2nc3ccccc3s2)C(=S)N1c1ccc(F)cc1	G9a block 70.8µM
COc1ccc(/C=N/n2cc(-c3ccccc3)nc2N)cc1	none
Ic1ccc(N2CCN(Cc3c[nH]c4ncccc34)CC2)cc1	BAZ2B inh 50.1µM, JMJD2A Tudor inh 89.1µM, G9a block 23.8µM
CCOc1ccc(CCNC(=O)/C=C/c2ccco2)cc1OCC	BAZ2B inh inconclusive, G9a block 35µM
N#Cc1ccsc1NC(=O)CN1CCN(c2ccc(O)cc2)CC1	JMJD2A Tudor inh inconclusive, GLS inh inconclusive, HP1b chromo inh inconclusive, G9a block 18µM
CC(=O)N1CCc2cc(S(=O)(=O)CCC(=O)N(C)Cc3ccco3)ccc21	none
O=[N+]([O-])c1ccc(Cc2ccccn2)cc1	none
CSc1nnc(Nc2ccccc2C)s1	G9a block 28.2µM
c1ccc(CSc2nnc(C3CCNCC3)o2)cc1	none
O=C(CCN1C(=O)c2ccc([N+](=O)[O-])cc2C1=O)Nc1ccc(O)cc1C(=O)O	G9a block 50.1µM
CCOc1ccc(C2C(C(=O)c3cccs3)=C(O)C(=O)N2CCN2CCOCC2)cc1 (stereo not drawn)	G9a block 50.1µM
COc1ccc(Nc2c(-c3ccco3)nc3ccc(C)cn23)cc1	none
COc1ccc(Br)cc1/C=N/n1c(-c2ccccc2)n[nH]c1=S	JMJD2A Tudor inh inconclusive, G9a block 3.5µM
CSc1nn(Cc2ccc(F)cc2)c(N)c1S(=O)(=O)c1ccc(Cl)cc1	none
S=C(NCCc1ccccc1)Nc1cccc2cnccc12	BAZ2B inh inconclusive, G9a block 50µM
CCCCCCCCNCCS(=O)(=O)NCc1ccccc1OC	none (no result: BAZ2B inh, G9a block)
